Experimental data published in PubChem BioAssay (EPA / NIEHS).
Activity calls are given as the source filed them. How the source made its calls: active means hit-call score of the fitted dose curve at least 0.9, where 1 is the maximum; inactive means score below 0.9.

Key:
Conditions in all cases: mRNA level, 48 h; actives raise or lower the signal
[1] = read-out: Cytochrome P450 (CYP24A1), CYP24A1 (gene 1591); assay: LTEA_HepaRG_CYP24A1: Life Technologies and Expression Analysis (LTEA) Assay for Cytochrome P450 (CYP24A1) using HepaRG (AID 2283478)
Procedure, shortened: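 Differentiated HepaRG cells, pre-cultured 48 h, were exposed in duplicate for 48 h in serum-free induction medium to 8 half-log concentrations (top 100 uM, 0.5% DMSO). CYP24A1 mRNA was quantified by TaqMan qRT-PCR, normalized to ACTB/GAPDH/POLR2A, fitted bidirectionally versus DMSO.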

[2] = read-out: Cytochrome P450 (CYP1A2), CYP1A2 (gene 1544); assay: LTEA_HepaRG_CYP1A2: Life Technologies and Expression Analysis (LTEA) Assay for Cytochrome P450 (CYP1A2) using HepaRG (AID 2283479)
Procedure, shortened: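 Differentiated human HepaRG cells in serum-free induction medium were exposed in duplicate for 48 h to 8-point half-log concentrations up to 100 uM in 0.5% DMSO. CYP1A2 mRNA measured by qRT-PCR, normalized to ACTB, GAPDH, POLR2A; bidirectional fit vs DMSO.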

[3] = read-out: cysteine-aspartic acid protease (CASP8), CASP8 (gene 841); assay: LTEA_HepaRG_CASP8: Life Technologies and Expression Analysis (LTEA) Assay for cysteine-aspartic acid protease (CASP8) using HepaRG (AID 2283480)
Procedure, shortened: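 Concentration-response in duplicate up to 100 uM (half-log steps, 0.5% DMSO) on differentiated HepaRG cultures for 48 h. Expression change of CASP8 mRNA is determined by TaqMan qRT-PCR with housekeeping-gene normalization.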

[4] = read-out: Cytochrome P450 (CYP2B6), CYP2B6 (gene 1555); assay: LTEA_HepaRG_CYP2B6: Life Technologies and Expression Analysis (LTEA) Assay for Cytochrome P450 (CYP2B6) using HepaRG (AID 2283481)
Procedure, shortened: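 Differentiated HepaRG cells, serum-free induction medium, exposed 48 h in duplicate to 8-point half-log concentrations from 100 uM in 0.5% DMSO. CYP2B6 mRNA by qRT-PCR, normalized to ACTB, GAPDH, POLR2A; bidirectional fit versus DMSO.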

CYP2C8 (gene 1558) = assay: LTEA_HepaRG_CYP2C8: Life Technologies and Expression Analysis (LTEA) Assay for CYP2C8 using HepaRG (AID 2283483)
Procedure, shortened: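 This is a transcriptional endpoint in HepaRG cultures: 48 h exposure, highest concentration 100 uM. CYP2C8 mRNA is quantified by TaqMan qRT-PCR.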

CYP2C9 (gene 1559) = assay: LTEA_HepaRG_CYP2C9: Life Technologies and Expression Analysis (LTEA) Assay for CYP2C9 using HepaRG (AID 2283484)
Procedure, shortened: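 Eight-point concentration-response (highest 100 uM, half-log dilutions) in HepaRG cells for 48 h; CYP2C9 expression by qRT-PCR normalized to ACTB, GAPDH, POLR2A. Bidirectional fit, DMSO baseline.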

CYP2E1 (gene 1571) = assay: LTEA_HepaRG_CYP2E1: Life Technologies and Expression Analysis (LTEA) Assay for CYP2E1 using HepaRG (AID 2283485)
Procedure, shortened: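 CYP2E1 transcript measured by Fluidigm qRT-PCR against three housekeeping genes in human HepaRG cells treated 48 h (top 100 uM, half-log steps, 0.5% DMSO vehicle). Gain or loss fitted relative to DMSO baseline.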

[5] = read-out: Cytochrome P450 3A4 (Homo sapiens) (UniProt P08684); assay: LTEA_HepaRG_CYP3A4: Life Technologies and Expression Analysis (LTEA) Assay for CYP3A4 using HepaRG (AID 2283487)
Procedure, shortened: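 In a human hepatic line (HepaRG), duplicate wells were treated 48 h with up to 100 uM chemical in half-log dilutions. Endpoint: CYP3A4 mRNA induction or loss relative to 0.5% DMSO vehicle, by qRT-PCR.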

[6] = read-out: DNA damage-inducible transcript 3 (DDIT3), DDIT3 (gene 1649); assay: LTEA_HepaRG_DDIT3: Life Technologies and Expression Analysis (LTEA) Assay for DNA damage-inducible transcript 3 (DDIT3) using HepaRG (AID 2283488)
Procedure, shortened: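 DDIT3 transcript was quantified by qRT-PCR with ACTB/GAPDH/POLR2A normalization after 48 h chemical treatment of differentiated HepaRG cells in 0.5% DMSO. Dosing was eight-point, half-log, top 100 uM, duplicate wells. Curves fitted bidirectionally versus DMSO.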

[7] = read-out: Pro-epidermal growth factor (Homo sapiens) (UniProt P01133); assay: LTEA_HepaRG_EGF: Life Technologies and Expression Analysis (LTEA) Assay for Epidermal growth factor (EGF) using HepaRG (AID 2283489)
Procedure, shortened: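 Differentiated human HepaRG cells, plated 48 h then switched to serum-free induction medium, were exposed for 48 h to test chemicals (8-point half-log series, top 100 uM, 0.5% DMSO). EGF mRNA was quantified by qRT-PCR, normalized to ACTB, GAPDH, POLR2A.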

[8] = read-out: Ezrin (EZR), EZR (gene 7430); assay: LTEA_HepaRG_EZR: Life Technologies and Expression Analysis (LTEA) Assay for Ezrin (EZR) using HepaRG (AID 2283491)
Procedure, shortened: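 Gain or loss of EZR mRNA is scored relative to 0.5% DMSO in human HepaRG cultures treated 48 h with test chemicals in duplicate, eight half-log concentrations from 100 uM.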

[9] = read-out: Cytochrome P450 3A7 (Homo sapiens) (UniProt P24462); assay: LTEA_HepaRG_CYP3A7: Life Technologies and Expression Analysis (LTEA) Assay for CYP3A7 using HepaRG (AID 2283492)
Procedure, shortened: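 HepaRG cells plated 48 h, then dosed in serum-free induction medium for 48 h at 8 concentrations (top 100 uM, half-log steps, 0.5% DMSO). CYP3A7 mRNA by qRT-PCR, normalised to ACTB/GAPDH/POLR2A; bidirectional fit versus DMSO.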

CYP3A5 (gene 1577) = assay: LTEA_HepaRG_CYP3A5: Life Technologies and Expression Analysis (LTEA) Assay for CYP3A5 using HepaRG (AID 2283493)
Procedure, shortened: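 mRNA levels were quantified by qRT-PCR on Fluidigm arrays and normalized to three housekeeping genes. Differentiated HepaRG cells received 48 h exposure (top 100 uM, half-log steps, 0.5% DMSO vehicle, duplicate); bidirectional fitting versus DMSO.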

[10] = read-out: Fatty Acid-Binding Protein 1 (FABP1), FABP1 (gene 2168); assay: LTEA_HepaRG_FABP1: Life Technologies and Expression Analysis (LTEA) Assay for Fatty Acid-Binding Protein 1 (FABP1) using HepaRG (AID 2283494)
Procedure, shortened: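 Values reflect bidirectional concentration-response fitting of FABP1 mRNA change against 0.5% DMSO controls. Human HepaRG cultures received eight half-log doses (top 100 uM) for 48 h; expression quantified by TaqMan qRT-PCR with housekeeping-gene normalization.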

[11] = read-out: Cytochrome P450 4A22 (Homo sapiens) (UniProt Q5TCH4); assay: LTEA_HepaRG_CYP4A22: Life Technologies and Expression Analysis (LTEA) Assay for Cytochrome P450 4A22 (CYP4A22) using HepaRG (AID 2283495)
Procedure, shortened: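 qRT-PCR of CYP4A22 mRNA (Fluidigm TaqMan, normalized to three housekeeping genes) after 48 h chemical exposure of HepaRG cells; 8-point half-log series, top 100 uM, 0.5% DMSO vehicle. Bidirectional curve fitting vs DMSO baseline.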

[12] = read-out: Cytochrome P450 7A1 (Homo sapiens) (UniProt P22680); assay: LTEA_HepaRG_CYP7A1: Life Technologies and Expression Analysis (LTEA) Assay for Cytochrome P450 7A1 (CYP7A1) using HepaRG (AID 2283496)
Procedure, shortened: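 HepaRG, 48 h exposure, 8-pt half-log series from 100 uM, 0.5% DMSO vehicle, duplicates. Readout: TaqMan qRT-PCR mRNA vs three housekeeping genes; bidirectional curve fit against DMSO baseline.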

[13] = read-out: Glutathione S-Transferase (GSTA2), GSTA2 (gene 2939); assay: LTEA_HepaRG_GSTA2: Life Technologies and Expression Analysis (LTEA) Assay for Glutathione S-Transferase (GSTA2) using HepaRG (AID 2283497)
Procedure, shortened: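 Oxidative-stress marker GSTA2 is quantified by TaqMan qRT-PCR in HepaRG cultures treated 48 h across an eight-point range to 100 uM. Expression is normalized to endogenous controls and compared with 0.5% DMSO vehicle.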

[14] = read-out: Cytochrome P450 2C19 (Homo sapiens) (UniProt P33261); assay: LTEA_HepaRG_CYP2C19: Life Technologies and Expression Analysis (LTEA) Assay for CYP2C19 using HepaRG (AID 2283482)
Procedure, shortened: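 Differentiated human HepaRG cells were exposed for 48 h in serum-free induction medium to 8 concentrations (top 100 uM, half-log steps, 0.5% DMSO). CYP2C19 mRNA was measured by qRT-PCR, normalized to ACTB/GAPDH/POLR2A, and fitted bidirectionally against DMSO.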

Measured: AC50

Chain of Cytochrome P450 3A4 (Homo sapiens) (P08684 whole entry, looked up): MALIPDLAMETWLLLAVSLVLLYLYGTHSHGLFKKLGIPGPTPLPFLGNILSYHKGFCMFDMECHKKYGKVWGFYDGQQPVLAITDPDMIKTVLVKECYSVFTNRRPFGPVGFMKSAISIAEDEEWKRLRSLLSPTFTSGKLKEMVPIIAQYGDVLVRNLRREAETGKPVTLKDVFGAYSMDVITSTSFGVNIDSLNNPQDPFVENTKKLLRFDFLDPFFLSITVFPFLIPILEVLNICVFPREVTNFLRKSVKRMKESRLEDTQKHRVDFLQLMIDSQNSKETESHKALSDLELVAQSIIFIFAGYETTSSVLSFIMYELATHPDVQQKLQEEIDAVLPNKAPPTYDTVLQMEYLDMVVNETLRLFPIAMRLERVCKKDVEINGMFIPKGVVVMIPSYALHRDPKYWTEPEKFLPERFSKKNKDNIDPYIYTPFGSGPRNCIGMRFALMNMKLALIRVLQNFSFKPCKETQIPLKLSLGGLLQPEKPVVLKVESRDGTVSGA
Chain of Cytochrome P450 3A7 (Homo sapiens) (P24462 whole entry, looked up): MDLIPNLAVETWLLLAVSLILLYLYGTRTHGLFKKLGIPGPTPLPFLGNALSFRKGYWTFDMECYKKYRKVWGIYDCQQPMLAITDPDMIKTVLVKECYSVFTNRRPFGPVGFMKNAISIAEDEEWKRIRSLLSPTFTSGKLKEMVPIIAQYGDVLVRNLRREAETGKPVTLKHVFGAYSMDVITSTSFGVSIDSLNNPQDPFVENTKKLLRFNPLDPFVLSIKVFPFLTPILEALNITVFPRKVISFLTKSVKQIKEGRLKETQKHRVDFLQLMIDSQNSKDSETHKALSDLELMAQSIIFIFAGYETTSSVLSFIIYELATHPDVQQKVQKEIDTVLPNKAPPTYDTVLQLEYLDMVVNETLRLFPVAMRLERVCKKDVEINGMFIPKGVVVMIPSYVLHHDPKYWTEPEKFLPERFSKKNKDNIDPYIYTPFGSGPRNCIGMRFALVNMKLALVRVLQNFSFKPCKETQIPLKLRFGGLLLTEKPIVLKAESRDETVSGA
Chain of Cytochrome P450 2C19 (Homo sapiens) (P33261 whole entry, looked up): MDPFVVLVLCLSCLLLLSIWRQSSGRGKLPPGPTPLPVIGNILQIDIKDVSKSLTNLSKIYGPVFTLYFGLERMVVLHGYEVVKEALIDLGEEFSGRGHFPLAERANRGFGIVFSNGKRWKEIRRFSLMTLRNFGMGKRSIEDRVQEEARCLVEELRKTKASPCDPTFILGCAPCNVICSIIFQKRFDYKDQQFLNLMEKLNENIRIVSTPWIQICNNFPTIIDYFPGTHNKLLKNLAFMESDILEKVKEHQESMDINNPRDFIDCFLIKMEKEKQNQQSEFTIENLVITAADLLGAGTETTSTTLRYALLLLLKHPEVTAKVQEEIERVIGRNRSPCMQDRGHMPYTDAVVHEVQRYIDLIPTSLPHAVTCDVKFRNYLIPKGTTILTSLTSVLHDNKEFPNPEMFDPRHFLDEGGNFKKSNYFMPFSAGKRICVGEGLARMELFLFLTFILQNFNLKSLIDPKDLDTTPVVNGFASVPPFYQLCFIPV

COc1ccc([N+](=O)[O-])cc1N
inactive: [1] | [3] | CYP2C8 (gene 1558) | CYP2C9 (gene 1559) | CYP2E1 (gene 1571) | [5] | [6] | [7] | [8] | [9] | CYP3A5 (gene 1577) | [10] | [11] | [12] | [13]
active: [2] 50 µM | [4] 20.7 µM

OC1CCC(C2CCCCC2)CC1 (stereo unspecified)
inactive: [1] | [3] | [4] | [14] | CYP2C8 (gene 1558) | CYP2C9 (gene 1559) | CYP2E1 (gene 1571) | [5] | [6] | [7] | [8] | [9] | CYP3A5 (gene 1577) | [10] | [11] | [12] | [13]

CCN(CC)CCNc1ccc(CNC=O)c2sc3ccc(OC)cc3c(=O)c12
inactive: [1] | [14] | CYP2C8 (gene 1558) | [6] | [7]
active: [3] 50 µM | [4] 7.58 µM | CYP2C9 (gene 1559) 16.8 µM | CYP2E1 (gene 1571) 12.8 µM | [5] 50 µM | [8] 76.2 µM | [9] 3.36 µM | CYP3A5 (gene 1577) 50 µM | [10] 21.5 µM | [11] 25.7 µM | [12] 21.7 µM | [13] 81.8 µM
